This note sets out measurements from PubChem BioAssay AID2685 (National Center for Advancing Translational Sciences (NCATS), 2010).

The whole screen tested about 320,000 compounds, of which about 2,100 (0.66%) were called active. Not shown: some 53% with an inconclusive outcome. Calls follow the shape of the dose curve; as a rule, active = well fitted inhibition curve with a large enough effect in the signal ratio, with a control signal flat (not every such curve was filed as active); inconclusive = small, poorly fitted or top-dose-only effect, or effect the other way, or a change in a side signal; inactive = flat fitted curve, though single readings scatter; the % refers to the signal ratio. The full list was thinned out, with actives kept by preference.
Potency is read from the fitted curve at half-maximal effect.

The nature of this experiment: qHTS Assay for Lipid Storage Modulators in Drosophila S3 Cells.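 As to cell number change: cells counted by Cell Tracker Red CMTPX staining in the red channel.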 Particulars: BODIPY lipid droplet fluorescence, 18-24 h, cells fed with added oleic acid; cell number change: measured here: cell count max response; series mostly up to 46.1 µM. In outline:
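Drosophila S3 cells got compounds at several concentrations plus oleic acid (400 uM solution). Laser-scanning cytometry with 488 nm excitation read lipid droplets at 500-530 nm and cells at 575-640 nm. Percent activity was relative to 20 uM Triacsin C.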
For `COc1ccc(CC(=O)N(C)Cc2cccc(F)c2)cc1S(=O)(=O)N1CCOCC1`, the Potency entry was “inactive” and the cell number change was 18.8%.

For `CCNC(=O)COc1ccc(/C=C2\COc3ccccc3C2=O)cc1OC`, the Potency was 3.66 µM (active).

As for `CCCCn1nnnc1SCC(=O)NNC(=O)c1ccco1`, the Potency result is “inactive” and the cell number change was determined as 1.07%.

As to `O=C(NCS(=O)(=O)c1ccccc1)c1ccccc1`, the Potency was 23.1 µM (active) and the cell number change is 0.335%.

Regarding `Cc1nn(-c2ccccc2)c(Cl)c1/C=C1/C(=N)N2N=C(C(C)C)SC2=NC1=O`, the Potency entry was “inactive” and the cell number change came out at 10.8%.

On to `COC(=O)Nc1c(C(=O)OC)cc(OC)c(OC)c1OC`, for which the Potency was 16.4 µM (active) and the cell number change is -8.23%.

In the case of `Nc1nc(CN2CCc3ccccc3C2)nc(Nc2ccccc2)n1`, the Potency result was “inactive”.

On to `Cc1cc(O)c(C(C)C)cc1NS(=O)(=O)c1ccccc1`, for which the Potency result is “inactive” and the cell number change was -16.1%.

`CNC(=O)NC(=O)COc1ccc2oc3c(c2c1)CCCC3`: the Potency was 0.58 µM (active) and the cell number change was 18.9%.

With `CCOC(=O)C1CCN(C(=O)Cn2cnc3sc(C)c(S(=O)(=O)N4CCOCC4)c3c2=O)CC1`, the Potency result was “inactive” and the cell number change worked out at 1.25%.

Turning to `O=C(N/N=C\c1cccnc1)C1c2ccccc2Oc2ccccc21`, the Potency entry was “inactive” and the cell number change is -0.813%.

`CC(=O)Nc1ccc(NC2=CC(=O)CC(C)(C)C2)cc1`: the Potency entry was “inactive”.

Turning to `O=C(Nc1cccc(F)c1)NC1CCCCC1`, the Potency result is “inactive” and the cell number change was -7.64%.

On to `O=C(CN1C(=O)/C(=C/c2ccc(F)cc2)SC1=S)NC1CCS(=O)(=O)C1` (configuration not stated), for which the Potency entry was “inactive” and the cell number change was -19.3%.

`Cc1cc(C)c(S(=O)(=O)N2CCN(S(=O)(=O)N3CCOCC3)CC2)c(C)c1`: the Potency entry is “inactive” and the cell number change worked out at 9.13%.

Regarding `COC(=O)c1ccc(COc2ccc(C=O)cc2)o1`, the Potency entry was “inactive” and the cell number change was -4.2%.

Consider `c1ccc(OCc2nc3c4c(ncn3n2)-c2ccccc2CC42CCCC2)cc1`, for which the Potency result is “inactive” and the cell number change is -10.9%.

In the case of `O=C(CC(NC(=O)c1ccccc1Cl)c1ccccc1)NCCc1ccc(Cl)cc1` (configuration not stated), the Potency entry is “inactive” and the cell number change came out at 10.1%.

Consider `COc1ccc(NC(=O)COc2ccc3c(c2)CCC3)cc1`, for which the Potency was 8.2 µM (active).

As for `NC(=NCc1ccco1)NC(=O)c1ccccc1`, the Potency was 20.6 µM (active) and the cell number change is 21.8%.

As for `COc1ccc(OC)c(Nc2nc3nonc3nc2N2CCCC(C)C2)c1` (configuration not stated), the Potency entry is “inactive” and the cell number change was 7.7%.

Take `CCOc1ccc(N(CC(=O)N2CCCCCC2)S(C)(=O)=O)cc1`: the Potency entry is “inactive”.

Regarding `Cc1ccc(C(C(=O)NCc2ccc(F)cc2)N(Cc2ccco2)C(=O)c2snc(C(N)=O)c2N)o1` (configuration not stated), the Potency is 13 µM (active) and the cell number change is -23%.

Regarding `CCOc1ccc(CCNC(=O)c2ccc(OCc3c(C)noc3C)cc2)cc1OCC`, the Potency is 11.6 µM (active) and the cell number change is 14.1%.

For the compound `O=C(Nc1nc(SCc2ccc(F)cc2)ns1)c1ccco1`, the Potency result was “inactive” and the cell number change was -12.1%.

Regarding `O=C(Cc1ccc(Cl)cc1)NNS(=O)(=O)c1ccc([N+](=O)[O-])cc1`, the Potency entry is “inactive” and the cell number change stood at 7.62%.

Regarding `O=C(OCc1ccc(F)cc1)c1cc(=O)c2ccccc2o1`, the Potency result is “inactive” and the cell number change was 11.3%.

As for `Cc1cc(Cl)c(S(=O)(=O)NC(C(=O)O)c2ccccc2)cc1OCC(N)=O` (configuration not stated), the Potency result is “inactive” and the cell number change amounted to 6.34%.

As for `CCN(Cc1ccccc1)S(=O)(=O)c1ccc(C(=O)N(CCCN(C)C)c2nc3cc(OC)ccc3s2)cc1`, the Potency entry is “inactive” and the cell number change was 7.95%.

For `Cc1cccc(NC(=O)C2C(c3ccccc3)C2(Cl)Cl)c1C` (configuration not stated), the Potency entry is “inactive” and the cell number change is 10.7%.

For `O=C(CSc1ccc2ccccc2n1)NCc1ccc2c(c1)OCO2`, the Potency entry is “inactive” and the cell number change is 26.9%.

As for `Cn1c(=O)c2sccc2n2c(CCCC(=O)NCc3ccco3)nnc12`, the Potency entry is “inactive” and the cell number change came to -10.3%.

Turning to `CCOC(=O)c1sc(NC(=O)OC)c(C(=O)OC)c1C`, the Potency entry was “inactive” and the cell number change was 11.2%.

On to `Cc1onc(-c2ccccc2)c1CNS(=O)(=O)c1cccc(Br)c1`, for which the Potency result is “inactive” and the cell number change was 12%.

`CCc1nc2nc(C)c(NS(=O)(=O)c3ccc(C4CCCCC4)cc3)c(=O)n2[nH]1`: the Potency result was “inactive”.

For the compound `CCCN1CN(Cc2ccccc2)CC2=C1CC(C)(C)CC2=O`, the Potency entry was “inactive” and the cell number change was -2.17%.

As for `CCOC(=O)COc1ccc(C)cc1-c1ccno1`, the Potency result is “inactive”.

In the case of `COc1ccc(NC(=O)N2CCCC(CCC(=O)N(C)CCc3ccccn3)C2)cc1` (configuration not stated), the Potency entry is “inactive” and the cell number change is -4.81%.

Take `O=C(OCc1cc(Cl)ccc1OC(F)F)c1cc(S(=O)(=O)O)ccc1O`: the Potency was 1.64 µM (active) and the cell number change was determined as -6.52%.

For the compound `Cc1cc(C)cc(C(=O)Nc2ccc(NC(=O)c3cccs3)cc2)c1`, the Potency entry was “inactive” and the cell number change turned out to be 17.7%.

Consider `COc1ccccc1NC(=O)C1=C(C)Nc2nc(CCCO)nn2C1c1ccc2c(c1)OCO2` (configuration not stated), for which the Potency result was “inactive” and the cell number change is -2.99%.

With `O=C(Nc1ccc(Cl)cc1)C1C2CCC3C(CCC21)C3(Cl)Cl` (configuration not stated), the Potency entry is “inactive” and the cell number change was -4.94%.

On to `Cc1ccc(NC(=O)CSc2nnc(CNC(=O)c3ccco3)o2)cc1`, for which the Potency result is “inactive”.

As for `Cc1ccc(C(C)C)c(OCCCN2CCc3ccccc3C2)c1`, the Potency is 14.6 µM (active) and the cell number change was -26.9%.

With `COC(=O)c1ccc(NC(=O)CCNS(=O)(=O)c2cccc3nonc23)cc1`, the Potency result was “inactive” and the cell number change was 6.69%.

In the case of `CCN(CC)S(=O)(=O)c1ccc(C(=O)NCCCN=C2NS(=O)(=O)c3ccccc32)cc1`, the Potency result was “inactive” and the cell number change was found to be 17.2%.

For the compound `O=C(O)c1ccc(NS(=O)(=O)c2cc(Cl)ccc2Cl)cc1`, the Potency result was “inactive” and the cell number change was 3.91%.

With `COc1ccc(CC2S/C(=N/N=C/c3ccc(O)cc3)NC2=O)cc1` (configuration not stated), the Potency result was “inactive” and the cell number change was 8.53%.

Turning to `O=C(C1CC1)N1CCN(c2ccc(O)cc2)CC1`, the Potency entry was “inactive” and the cell number change was determined as 22.2%.

For the compound `CCC1CN(C(=O)N2CCC(C(=O)NCc3ccc(OC)cc3OC)CC2)c2ccccc2O1` (configuration not stated), the Potency entry was “inactive” and the cell number change was 4.13%.

In the case of `CCc1nn(C(CC)C(=O)NCc2cccc(OC)c2)c(=O)c2cc3occc3n12` (configuration not stated), the Potency entry was “inactive”.

`Cn1ccnc1SCC(=O)c1ccc(Cl)cc1`: the Potency result is “inactive” and the cell number change was 1.94%.

Consider `O=c1oc(-c2cc3ccccc3o2)nc2sc3c(c12)CCCC3`, for which the Potency result was “inactive” and the cell number change stood at -5.74%.

Regarding `CC(C)c1nnc(NC(=O)C2CCN(C(=O)Nc3ccc(Cl)cc3)CC2)s1`, the Potency result is “inactive” and the cell number change stood at 5.41%.

As to `CCCCC(=O)N1CCCC(C(=O)OCC)C1` (configuration not stated), the Potency result was “inactive” and the cell number change is 23.1%.

With `CCOC(=O)COc1ccccc1C1Nc2ccccc2C(=O)N1c1cccc(Cl)c1` (configuration not stated), the Potency result is “inactive” and the cell number change worked out at 2.87%.

For the compound `O=C(CN(Cc1ccccc1)C(=O)CCC(=O)Nc1ccccn1)NCc1ccc(F)cc1`, the Potency result was “inactive” and the cell number change is 7.92%.

Take `Cc1cccc(C)c1OCC(=O)N/N=C/c1ccncc1`: the Potency result is “inactive” and the cell number change stood at 1.08%.
